# Experiments:
# Assay in all cases: DAPPL (digital affinity profiling via proximity ligation, sequencing); 10 mM Tris-HCl pH 7.5, 50 mM NaCl, 1 mM DTT, 4% glycerol, room temperature, 30 min; GST-TFs on glutathione beads, 16-mer random dsDNA library, 0.1% formaldehyde crosslink after washing; high values mean tight binding
# Conditions in all cases: protein: recombinant; tags: N-terminal GST; dsDNA, one strand shown
# ELK1 = molecular target: T1, ELK1 (Homo sapiens, UniProt P19419 1-428)
# T1 sequence: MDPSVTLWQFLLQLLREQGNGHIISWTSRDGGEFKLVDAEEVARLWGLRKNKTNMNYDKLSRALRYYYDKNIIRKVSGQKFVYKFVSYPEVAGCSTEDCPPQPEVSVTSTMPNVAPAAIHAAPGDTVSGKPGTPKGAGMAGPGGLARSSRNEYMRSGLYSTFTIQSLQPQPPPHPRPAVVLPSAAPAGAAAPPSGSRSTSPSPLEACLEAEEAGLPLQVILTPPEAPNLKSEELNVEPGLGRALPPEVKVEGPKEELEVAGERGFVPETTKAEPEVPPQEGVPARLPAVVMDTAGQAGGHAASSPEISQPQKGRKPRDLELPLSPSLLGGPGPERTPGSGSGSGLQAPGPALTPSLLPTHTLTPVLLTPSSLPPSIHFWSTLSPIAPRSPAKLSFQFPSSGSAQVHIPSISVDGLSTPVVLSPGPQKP
# In short: (§1)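 Yeast served to express human transcription factors as GST fusions, which were then captured on glutathione beads and labelled with DNA barcodes. Pooled with a tag-only sample, they were incubated with 200 nmole of a 16-mer random double-stranded DNA library for 30 min at room temperature in Tris/NaCl/DTT/glycerol buffer, washed, crosslinked with 0.1% formaldehyde, ligated by proximity, amplified by PCR and sequenced. Dividing each hexamer's read frequency for a factor by its frequency for the tag-only sample gives the binding signal.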
# GABPA = molecular target: T2, GABPA (Homo sapiens, UniProt Q06546 1-454)
# T2 sequence: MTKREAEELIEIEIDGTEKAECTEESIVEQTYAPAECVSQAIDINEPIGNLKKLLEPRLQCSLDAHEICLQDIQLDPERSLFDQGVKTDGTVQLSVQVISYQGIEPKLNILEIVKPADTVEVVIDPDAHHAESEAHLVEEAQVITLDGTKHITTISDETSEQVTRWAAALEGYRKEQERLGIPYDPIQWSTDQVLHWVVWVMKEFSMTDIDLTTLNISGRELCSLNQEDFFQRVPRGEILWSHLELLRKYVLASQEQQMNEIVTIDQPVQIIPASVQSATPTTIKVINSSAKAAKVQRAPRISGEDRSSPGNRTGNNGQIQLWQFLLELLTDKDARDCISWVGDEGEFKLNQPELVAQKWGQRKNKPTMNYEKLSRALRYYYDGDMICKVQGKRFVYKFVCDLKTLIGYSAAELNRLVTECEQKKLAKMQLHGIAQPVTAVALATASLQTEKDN
# In short: as §1
# ERG = molecular target: T3, ERG (Homo sapiens, UniProt P11308 1-479)
# T3 sequence: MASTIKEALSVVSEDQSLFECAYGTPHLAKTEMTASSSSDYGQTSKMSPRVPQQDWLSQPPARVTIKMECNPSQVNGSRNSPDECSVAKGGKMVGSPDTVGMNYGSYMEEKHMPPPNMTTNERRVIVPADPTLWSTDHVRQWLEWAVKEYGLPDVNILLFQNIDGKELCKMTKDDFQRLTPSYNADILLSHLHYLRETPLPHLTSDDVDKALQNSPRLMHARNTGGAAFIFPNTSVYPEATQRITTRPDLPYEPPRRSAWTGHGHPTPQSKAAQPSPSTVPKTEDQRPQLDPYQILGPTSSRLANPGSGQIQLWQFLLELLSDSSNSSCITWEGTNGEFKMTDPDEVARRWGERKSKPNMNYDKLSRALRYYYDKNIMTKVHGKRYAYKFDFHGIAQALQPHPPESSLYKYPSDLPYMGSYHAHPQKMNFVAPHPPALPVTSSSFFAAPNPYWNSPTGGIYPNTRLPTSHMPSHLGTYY
# In short: as §1
# ELF1 = ELF1 (Homo sapiens, UniProt P32519 1-619)
# In short: as §1
# EHF = molecular target: T4, EHF (Homo sapiens, UniProt Q9NZC4 1-300)
# T4 sequence: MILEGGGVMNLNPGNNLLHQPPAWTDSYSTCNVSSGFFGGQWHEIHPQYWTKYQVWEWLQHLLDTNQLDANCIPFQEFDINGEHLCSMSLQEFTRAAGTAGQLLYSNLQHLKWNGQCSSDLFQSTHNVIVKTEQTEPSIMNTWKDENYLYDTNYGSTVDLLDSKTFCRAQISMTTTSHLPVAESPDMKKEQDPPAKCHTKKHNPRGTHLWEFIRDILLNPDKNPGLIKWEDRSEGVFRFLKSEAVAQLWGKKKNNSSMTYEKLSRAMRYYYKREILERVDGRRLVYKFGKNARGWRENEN
# In short: as §1
# SPIB = SPIB (Homo sapiens, UniProt Q01892 1-262)
# In short: as §1
# ETV5 = ETV5 (Homo sapiens, UniProt P41161 1-510)
# In short: as §1
# ELF4 = ELF4 (Homo sapiens, UniProt Q99607 1-663)
# In short: as §1
# ELK4 = molecular target: T5, ELK4 (Homo sapiens, UniProt P28324-2 1-405)
# T5 sequence: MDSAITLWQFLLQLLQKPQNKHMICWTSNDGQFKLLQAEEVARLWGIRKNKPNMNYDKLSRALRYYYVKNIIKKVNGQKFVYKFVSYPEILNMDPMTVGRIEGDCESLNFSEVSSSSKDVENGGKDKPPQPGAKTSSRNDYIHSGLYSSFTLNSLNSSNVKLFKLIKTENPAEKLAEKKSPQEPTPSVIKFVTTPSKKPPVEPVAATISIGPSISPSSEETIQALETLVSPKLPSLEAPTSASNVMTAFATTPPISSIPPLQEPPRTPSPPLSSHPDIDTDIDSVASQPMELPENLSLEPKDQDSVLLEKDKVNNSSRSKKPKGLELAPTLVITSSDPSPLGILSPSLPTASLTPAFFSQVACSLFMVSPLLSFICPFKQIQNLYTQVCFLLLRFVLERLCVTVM
# In short: as §1
# ELF3 = molecular target: T6, ELF3 (Homo sapiens, UniProt P78545 1-371)
# T6 sequence: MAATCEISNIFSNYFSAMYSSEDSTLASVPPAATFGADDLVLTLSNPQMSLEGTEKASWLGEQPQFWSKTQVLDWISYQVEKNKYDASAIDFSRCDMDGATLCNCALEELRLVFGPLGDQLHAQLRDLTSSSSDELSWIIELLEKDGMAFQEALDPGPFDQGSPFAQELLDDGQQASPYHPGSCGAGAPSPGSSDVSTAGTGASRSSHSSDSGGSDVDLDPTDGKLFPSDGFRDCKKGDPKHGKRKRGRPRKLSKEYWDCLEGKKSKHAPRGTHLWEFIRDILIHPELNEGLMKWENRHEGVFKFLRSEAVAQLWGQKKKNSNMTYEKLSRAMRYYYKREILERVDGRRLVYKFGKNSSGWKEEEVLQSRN
# In short: as §1
# ETV1 = ETV1 (Homo sapiens, UniProt P50549 1-477)
# In short: as §1
# ERF = molecular target: T7, ERF (Homo sapiens, UniProt P50548 1-548)
# T7 sequence: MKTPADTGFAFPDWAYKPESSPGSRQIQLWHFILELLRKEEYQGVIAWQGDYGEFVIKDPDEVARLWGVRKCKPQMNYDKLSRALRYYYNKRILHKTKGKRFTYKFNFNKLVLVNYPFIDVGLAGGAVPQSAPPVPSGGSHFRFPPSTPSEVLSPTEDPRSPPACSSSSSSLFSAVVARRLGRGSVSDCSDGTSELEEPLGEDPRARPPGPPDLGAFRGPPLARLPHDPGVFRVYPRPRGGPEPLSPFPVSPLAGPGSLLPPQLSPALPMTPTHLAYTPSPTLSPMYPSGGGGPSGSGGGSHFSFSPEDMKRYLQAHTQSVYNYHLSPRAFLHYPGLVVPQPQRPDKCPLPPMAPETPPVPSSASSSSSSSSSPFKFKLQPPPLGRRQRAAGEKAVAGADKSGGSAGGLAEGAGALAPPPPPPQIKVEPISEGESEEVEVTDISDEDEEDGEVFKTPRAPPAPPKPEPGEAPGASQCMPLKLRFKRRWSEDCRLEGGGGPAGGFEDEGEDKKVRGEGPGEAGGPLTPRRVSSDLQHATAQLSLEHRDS
# In short: as §1
# ETV3L = molecular target: T8, ETV3L (Homo sapiens, UniProt Q6ZN32 1-361)
# T8 sequence: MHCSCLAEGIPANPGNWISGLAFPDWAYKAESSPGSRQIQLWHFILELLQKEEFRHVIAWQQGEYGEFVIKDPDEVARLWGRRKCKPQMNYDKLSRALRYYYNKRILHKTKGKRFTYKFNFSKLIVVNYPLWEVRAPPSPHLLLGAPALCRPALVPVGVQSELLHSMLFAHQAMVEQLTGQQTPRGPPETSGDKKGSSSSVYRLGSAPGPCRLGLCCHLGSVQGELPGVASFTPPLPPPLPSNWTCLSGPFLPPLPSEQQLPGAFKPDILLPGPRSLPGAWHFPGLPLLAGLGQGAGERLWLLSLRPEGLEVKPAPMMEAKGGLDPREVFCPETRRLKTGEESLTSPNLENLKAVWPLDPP
# In short: as §1
# ETS2 = molecular target: T9, ETS2 (Homo sapiens, UniProt P15036 1-469)
# T9 sequence: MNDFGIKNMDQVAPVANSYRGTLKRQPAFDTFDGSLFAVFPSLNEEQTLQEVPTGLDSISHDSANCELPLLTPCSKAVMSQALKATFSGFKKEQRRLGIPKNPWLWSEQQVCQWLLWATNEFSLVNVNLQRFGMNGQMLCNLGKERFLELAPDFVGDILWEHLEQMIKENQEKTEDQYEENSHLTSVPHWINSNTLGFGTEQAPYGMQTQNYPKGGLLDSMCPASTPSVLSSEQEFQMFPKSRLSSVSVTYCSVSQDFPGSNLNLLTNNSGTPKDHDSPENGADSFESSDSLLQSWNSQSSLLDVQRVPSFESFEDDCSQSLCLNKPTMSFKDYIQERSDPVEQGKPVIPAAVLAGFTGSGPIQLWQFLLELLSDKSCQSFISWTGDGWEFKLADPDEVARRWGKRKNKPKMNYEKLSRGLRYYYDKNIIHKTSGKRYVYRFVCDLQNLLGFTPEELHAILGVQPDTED
# In short: as §1
# ETV7 = molecular target: T10, ETV7 (Homo sapiens, UniProt Q9Y603 1-341)
# T10 sequence: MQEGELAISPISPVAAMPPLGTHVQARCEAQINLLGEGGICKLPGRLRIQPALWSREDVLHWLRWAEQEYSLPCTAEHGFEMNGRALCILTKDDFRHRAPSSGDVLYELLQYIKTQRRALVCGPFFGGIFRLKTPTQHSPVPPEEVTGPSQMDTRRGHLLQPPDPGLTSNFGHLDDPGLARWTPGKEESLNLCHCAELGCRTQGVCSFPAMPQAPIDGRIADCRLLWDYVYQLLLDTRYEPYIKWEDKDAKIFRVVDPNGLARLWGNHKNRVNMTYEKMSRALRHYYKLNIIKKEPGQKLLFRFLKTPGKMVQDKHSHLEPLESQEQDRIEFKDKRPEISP
# In short: as §1
# ETV3 = molecular target: T11, ETV3 (Homo sapiens, UniProt P41162-2 1-143)
# T11 sequence: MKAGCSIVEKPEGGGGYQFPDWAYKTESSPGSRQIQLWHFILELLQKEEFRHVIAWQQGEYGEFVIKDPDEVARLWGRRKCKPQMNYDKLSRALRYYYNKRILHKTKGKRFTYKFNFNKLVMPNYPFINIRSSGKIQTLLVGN
# In short: as §1
# ETV6 = ETV6 (Homo sapiens, UniProt P41212 1-452)
# In short: as §1
# ETV5, sequence (P41161 whole entry): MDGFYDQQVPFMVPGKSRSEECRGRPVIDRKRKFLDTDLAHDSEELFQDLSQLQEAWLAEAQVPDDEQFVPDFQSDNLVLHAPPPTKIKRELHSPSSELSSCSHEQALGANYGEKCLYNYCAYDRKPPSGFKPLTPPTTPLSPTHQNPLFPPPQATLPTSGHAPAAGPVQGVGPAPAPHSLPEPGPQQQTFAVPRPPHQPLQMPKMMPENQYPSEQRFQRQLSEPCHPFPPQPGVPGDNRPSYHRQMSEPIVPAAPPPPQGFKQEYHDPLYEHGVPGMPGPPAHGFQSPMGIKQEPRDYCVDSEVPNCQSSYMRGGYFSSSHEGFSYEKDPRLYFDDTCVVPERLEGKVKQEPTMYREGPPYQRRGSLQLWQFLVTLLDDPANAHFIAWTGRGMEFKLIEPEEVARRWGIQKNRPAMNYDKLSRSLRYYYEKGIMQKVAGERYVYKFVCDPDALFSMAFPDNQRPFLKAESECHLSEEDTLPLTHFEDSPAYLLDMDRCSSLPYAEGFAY
# ELF1, sequence (P32519 whole entry): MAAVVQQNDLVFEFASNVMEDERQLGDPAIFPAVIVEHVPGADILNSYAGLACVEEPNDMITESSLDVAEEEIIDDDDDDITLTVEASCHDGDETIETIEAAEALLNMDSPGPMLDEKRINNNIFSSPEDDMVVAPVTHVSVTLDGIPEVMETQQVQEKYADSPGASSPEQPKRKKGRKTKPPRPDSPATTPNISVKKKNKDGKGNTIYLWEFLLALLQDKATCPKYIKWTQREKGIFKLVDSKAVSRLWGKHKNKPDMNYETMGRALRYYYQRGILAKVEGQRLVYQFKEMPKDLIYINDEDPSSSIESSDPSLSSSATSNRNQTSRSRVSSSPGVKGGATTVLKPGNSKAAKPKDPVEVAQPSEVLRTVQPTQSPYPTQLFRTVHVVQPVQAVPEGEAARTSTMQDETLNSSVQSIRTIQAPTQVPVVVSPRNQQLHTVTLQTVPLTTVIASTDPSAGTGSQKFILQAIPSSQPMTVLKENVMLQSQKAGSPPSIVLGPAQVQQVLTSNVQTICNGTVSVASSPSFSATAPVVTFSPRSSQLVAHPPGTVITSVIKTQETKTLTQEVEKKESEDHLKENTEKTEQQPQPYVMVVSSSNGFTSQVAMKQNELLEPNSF
# ETV1, sequence (P50549 whole entry): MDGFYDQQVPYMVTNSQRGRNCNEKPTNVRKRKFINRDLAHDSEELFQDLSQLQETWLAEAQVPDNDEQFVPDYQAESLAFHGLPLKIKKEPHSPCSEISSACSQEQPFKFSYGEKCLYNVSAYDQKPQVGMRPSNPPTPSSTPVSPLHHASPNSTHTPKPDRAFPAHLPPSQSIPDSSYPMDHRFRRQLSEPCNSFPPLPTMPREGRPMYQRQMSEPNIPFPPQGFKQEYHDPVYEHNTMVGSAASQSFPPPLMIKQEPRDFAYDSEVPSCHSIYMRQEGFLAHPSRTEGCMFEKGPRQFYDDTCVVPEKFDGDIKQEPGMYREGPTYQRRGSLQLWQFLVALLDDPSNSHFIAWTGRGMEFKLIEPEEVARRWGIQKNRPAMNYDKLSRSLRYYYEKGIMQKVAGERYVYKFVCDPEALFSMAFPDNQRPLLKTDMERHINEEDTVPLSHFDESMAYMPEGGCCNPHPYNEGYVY
# ETV6, sequence (P41212 whole entry): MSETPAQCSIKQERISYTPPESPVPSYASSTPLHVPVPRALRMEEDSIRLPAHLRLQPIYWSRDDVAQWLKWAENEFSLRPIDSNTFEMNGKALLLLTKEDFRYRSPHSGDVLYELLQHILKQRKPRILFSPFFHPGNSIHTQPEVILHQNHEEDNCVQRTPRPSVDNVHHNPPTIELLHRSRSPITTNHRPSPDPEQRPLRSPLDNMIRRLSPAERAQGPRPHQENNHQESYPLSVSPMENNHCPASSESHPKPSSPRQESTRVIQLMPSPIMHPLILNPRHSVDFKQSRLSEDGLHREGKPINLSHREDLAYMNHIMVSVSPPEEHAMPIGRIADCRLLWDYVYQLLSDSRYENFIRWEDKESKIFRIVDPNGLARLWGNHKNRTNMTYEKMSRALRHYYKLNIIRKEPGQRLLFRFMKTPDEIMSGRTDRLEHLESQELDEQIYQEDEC
# ELF4, sequence (Q99607 whole entry): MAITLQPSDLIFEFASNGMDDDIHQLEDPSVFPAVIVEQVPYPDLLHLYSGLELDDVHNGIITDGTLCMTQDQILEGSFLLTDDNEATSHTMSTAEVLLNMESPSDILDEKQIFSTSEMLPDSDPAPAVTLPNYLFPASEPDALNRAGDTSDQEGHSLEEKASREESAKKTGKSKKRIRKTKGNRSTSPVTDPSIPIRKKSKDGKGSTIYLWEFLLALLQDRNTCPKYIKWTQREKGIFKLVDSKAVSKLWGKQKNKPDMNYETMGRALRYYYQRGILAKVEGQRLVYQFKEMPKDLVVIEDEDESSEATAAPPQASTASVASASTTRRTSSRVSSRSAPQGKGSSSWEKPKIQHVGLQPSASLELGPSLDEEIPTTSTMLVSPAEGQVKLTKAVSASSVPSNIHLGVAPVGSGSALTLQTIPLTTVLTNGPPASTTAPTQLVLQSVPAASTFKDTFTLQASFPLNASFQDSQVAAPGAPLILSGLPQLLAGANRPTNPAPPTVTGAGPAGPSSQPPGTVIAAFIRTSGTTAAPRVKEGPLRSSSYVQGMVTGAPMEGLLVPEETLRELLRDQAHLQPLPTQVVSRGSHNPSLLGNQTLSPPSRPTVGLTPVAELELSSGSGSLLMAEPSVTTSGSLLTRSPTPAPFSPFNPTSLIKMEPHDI
# SPIB, sequence (Q01892 whole entry): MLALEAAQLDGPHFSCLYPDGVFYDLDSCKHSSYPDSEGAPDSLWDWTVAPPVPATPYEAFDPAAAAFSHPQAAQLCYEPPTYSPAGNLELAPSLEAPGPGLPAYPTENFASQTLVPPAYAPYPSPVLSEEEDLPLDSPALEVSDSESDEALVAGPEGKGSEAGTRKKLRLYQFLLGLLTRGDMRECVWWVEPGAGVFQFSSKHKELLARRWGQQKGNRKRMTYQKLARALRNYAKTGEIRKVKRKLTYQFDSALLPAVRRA
sequence,measurement,setting,value
GTAGCT,binding signal,ELK1,"1.08 fold enrichment (6-mer frequency, TF over GST control)"
same,binding signal,GABPA,"1.12 fold enrichment (6-mer frequency, TF over GST control)"
same,binding signal,ERG,"1.05 fold enrichment (6-mer frequency, TF over GST control)"
same,binding signal,ELF1,"1.06 fold enrichment (6-mer frequency, TF over GST control)"
same,binding signal,EHF,"1.12 fold enrichment (6-mer frequency, TF over GST control)"
same,binding signal,SPIB,"1.18 fold enrichment (6-mer frequency, TF over GST control)"
same,binding signal,ETV5,"1.14 fold enrichment (6-mer frequency, TF over GST control)"
same,binding signal,ELF4,"1.1 fold enrichment (6-mer frequency, TF over GST control)"
same,binding signal,ELK4,"1.17 fold enrichment (6-mer frequency, TF over GST control)"
same,binding signal,ELF3,"1.18 fold enrichment (6-mer frequency, TF over GST control)"
same,binding signal,ETV1,"1.13 fold enrichment (6-mer frequency, TF over GST control)"
same,binding signal,ERF,"1.1 fold enrichment (6-mer frequency, TF over GST control)"
same,binding signal,ETV3L,"1.08 fold enrichment (6-mer frequency, TF over GST control)"
same,binding signal,ETS2,"1.13 fold enrichment (6-mer frequency, TF over GST control)"
same,binding signal,ETV7,"1.12 fold enrichment (6-mer frequency, TF over GST control)"
same,binding signal,ETV3,"1.09 fold enrichment (6-mer frequency, TF over GST control)"
same,binding signal,ETV6,"1.06 fold enrichment (6-mer frequency, TF over GST control)"

# Reference: PMC7862700, “An all-to-all approach to the identification of sequence-specific readers for epigenetic DNA modifications on cytosine”
